Assays:
[1] = test system: Human papillomavirus type 1a protein E7 (residues 44-93); assay: HPV1a E7 fragment binders on microarrays, primary screen, biochemical, small-molecule microarray, residues 44-93, 635 nm fluorescence (AID 1108); conditions: small-molecule microarray binding, fluorescence 635 nm; higher = more signal;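 further: E7 fragment applied at 1 µg/mL in TBST for 1 h at 4 C; score combines spot fluorescence with its signal to noise ratio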
[2] = modulators of HCV replicon luciferase signal, primary screen, HCV replication inhibitor project, Huh7 cells, luciferase reporter (AID 1109); conditions: 48 h, higher = more signal;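 further: huh7 hepatoma cells harbouring a luciferase neomycin HCV replicon reporter; luciferase luminescence as measure of HCV replicon replication; test concentration not given here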
[3] = target: Left-right determination factor 2 (Homo sapiens) (UniProt O00292); assay: LEFTY2 binders on small-molecule microarrays, primary screen, biochemical, small-molecule microarray, 635 nm fluorescence scan (AID 1110); conditions: LEFTY2 binding, higher = more signal
Chain of Left-right determination factor 2 (Homo sapiens) (O00292 whole entry, looked up): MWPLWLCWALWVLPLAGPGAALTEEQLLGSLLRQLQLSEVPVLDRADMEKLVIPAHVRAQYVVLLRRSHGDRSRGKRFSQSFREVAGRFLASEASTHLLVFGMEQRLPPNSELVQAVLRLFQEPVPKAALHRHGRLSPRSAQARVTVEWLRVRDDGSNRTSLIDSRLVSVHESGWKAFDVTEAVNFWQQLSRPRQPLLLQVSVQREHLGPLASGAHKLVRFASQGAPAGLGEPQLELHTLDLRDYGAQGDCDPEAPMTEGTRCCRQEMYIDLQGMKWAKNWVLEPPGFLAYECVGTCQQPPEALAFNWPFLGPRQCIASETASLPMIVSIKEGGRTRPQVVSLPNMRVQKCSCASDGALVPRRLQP

[4] = target: Calmodulin-1 (Homo sapiens) (UniProt P0DP23); assay: CALM1 binders on microarrays, EGTA buffer, profiling panel, biochemical, small-molecule microarray, Cy5-labelled CALM1 (AID 1111); conditions: Cy5-CALM1 binding fluorescence, higher = more signal;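 further: labelled calmodulin applied in Tris saline Tween buffer holding calcium plus EGTA and DTT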
[5] = target: Calmodulin-1 (Homo sapiens) (UniProt P0DP23); assay: calcium-bound CALM1 binders on microarrays, profiling panel, artefact control for SMM control-protein annotation, biochemical, small-molecule microarray, Cy5-labelled CALM1, plus calcium (AID 1112); conditions: Cy5-CALM1 binding fluorescence, higher = more signal;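 further: score merges spot fluorescence with signal to noise from triplicate slides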
[6] = small-molecule microarray binders of probe aWnt5a, primary screen, biochemical, biotinylated probe, 635/667 nm fluorescence (AID 1113); conditions: higher = more signal;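 further: score merges 667 nm fluorescence intensity with signal-to-noise per printed feature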
[7] = small-molecule microarray binders of probe aShh, primary screen, biochemical, biotinylated probe, 635/667 nm fluorescence (AID 1114); conditions: higher = more signal;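 further: probe is biotin-labelled aShh protein from a stem cell growth factor screen; measures binding of labelled protein to compounds printed on the slide; score merges feature fluorescence at 667 nm with signal-to-noise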
[8] = small-molecule microarray binders of probe aNog, primary screen, biochemical, biotinylated probe, 635/667 nm fluorescence (AID 1115); conditions: higher = more signal;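 further: probe is biotinylated aNog protein used at 0.15 µg/mL for 1 h at 4 C; z-score combines 667 nm fluorescence of each spot with its signal to noise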
[9] = target: Torsin-1A-interacting protein 1 (Homo sapiens) (UniProt Q5JTV8); assay: LAP1 binders from COS7 cell lysate, primary screen, small-molecule microarray, 635/667 nm fluorescence (AID 1116); conditions: COS7-hLAP1 lysate binding, 635 nm fluorescence, higher = more signal
Chain of Torsin-1A-interacting protein 1 (Homo sapiens) (Q5JTV8 whole entry, looked up): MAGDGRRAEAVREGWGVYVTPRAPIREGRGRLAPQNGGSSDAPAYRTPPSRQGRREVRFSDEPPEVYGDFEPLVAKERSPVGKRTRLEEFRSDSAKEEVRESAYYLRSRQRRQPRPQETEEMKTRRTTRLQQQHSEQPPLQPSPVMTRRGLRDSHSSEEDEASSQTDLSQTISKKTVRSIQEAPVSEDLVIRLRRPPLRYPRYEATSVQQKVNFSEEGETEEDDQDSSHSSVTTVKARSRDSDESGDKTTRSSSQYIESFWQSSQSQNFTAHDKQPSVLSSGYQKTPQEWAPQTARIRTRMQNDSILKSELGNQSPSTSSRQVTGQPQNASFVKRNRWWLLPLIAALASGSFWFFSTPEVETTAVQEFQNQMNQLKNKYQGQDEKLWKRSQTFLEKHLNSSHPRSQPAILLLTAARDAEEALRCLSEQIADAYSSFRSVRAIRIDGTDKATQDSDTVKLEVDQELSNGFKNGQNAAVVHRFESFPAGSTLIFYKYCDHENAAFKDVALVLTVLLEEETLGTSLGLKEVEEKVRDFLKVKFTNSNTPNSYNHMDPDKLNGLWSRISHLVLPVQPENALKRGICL

[10] = target: Alpha-bungarotoxin (Bungarus multicinctus) (UniProt P60615); assay: alpha-bungarotoxin binders on microarray, profiling panel, artefact control for SMM control protein annotation, biochemical, small-molecule microarray, Alexa647 label, 635/667 nm fluorescence (AID 1117); conditions: alpha-BTX-A647 binding fluorescence, higher = more signal
Chain of Alpha-bungarotoxin (Bungarus multicinctus) (P60615 whole entry, looked up): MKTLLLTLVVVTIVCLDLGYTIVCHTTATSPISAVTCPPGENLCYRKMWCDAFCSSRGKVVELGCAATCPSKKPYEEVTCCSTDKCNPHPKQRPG

| Compound | composite z-score [1] | z-score [2] | composite z-score [3] | composite z-score [4] | composite z-score [5] | composite z-score [6] | composite z-score [7] | composite z-score [8] | composite z-score [9] | composite z-score [10] |
| --- | --- | --- | --- | --- | --- | --- | --- | --- | --- | --- |
| CCOC(=O)CCN1C(=O)[C@H]2[C@H]3[C@H](O)[C@H](O)CC(=NNC(=O)OCc4ccccc4)[C@@H]3CC[C@H]2C1=O | 0.582 | -0.582 | 0.929 | 0.634 | -0.0903 | -0.0819 | -0.0035 | -0.147 | 0.754 | 0.999 |
| CCc1cc2c(nc1CC)CCN(CCC(C)=NO[C@H](C)c1cn([C@@H]3COC[C@H]3O)nn1)C2 | -0.236 | -0.53 | 0.368 | -0.433 | -0.931 | -0.0479 | 0.0723 | -0.172 | 0.651 | 0.173 |
| C[C@@H](c1ccccc1)N1C(=O)[C@H]2[C@H]3[C@H](O)[C@H](O)CC(=NO[C@@H]4O[C@H](CO)[C@@H](O)[C@H](O)[C@H]4O)[C@@H]3CC[C@H]2C1=O | 0.292 | -0.278 | 0.576 | -0.238 | -0.686 | -0.0403 | -0.19 | 0.0924 | 0.526 | 0.199 |
| CC(=O)O[C@H]1C2=CO[C@H](C)[C@H]3[C@H]4C5=C([C@H](O)[C@H]6O[C@H]6C5=O)[C@H](OC4C)[C@@]23C(=O)[C@@H]2O[C@@H]21 (stereo not given in full) | -0.361 | -4.68 | 0.384 | -0.935 | -0.994 | 0.0108 | 0.0804 | 0.262 | 0.963 | -1.03 |
| CCOC(=O)[C@H](CC(C)C)NC(=O)CCC1CC(OC(=O)NCc2cccc3ccccc23)CC2(CCCC(COC(=O)NCc3cccc(C(F)(F)F)c3)O2)O1 (stereo not given in full) | 0.0567 | 1.32 | 0.67 | -0.333 | -0.568 | -0.0643 | -0.0626 | -0.158 | -0.0162 | 0.157 |
| C[C@@H](ON=C1[C@H]2CCn3c(=O)n(-c4ccccc4)c(=O)n3[C@H]2[C@H](O)[C@@H]2O[C@H]12)c1cn([C@@H]2COC[C@H]2O)nn1 | 0.361 | -2.38 | 0.698 | -0.287 | -0.568 | -0.119 | 0.0611 | 0.139 | 0.07 | 0.237 |
| CCOC(=O)NN=C1C[C@@H](O)[C@@H](O)[C@@H]2[C@@H]3C(=O)N([C@@H](C)c4ccccc4)C(=O)[C@@H]3CC[C@H]12 | 0.171 | -0.789 | 0.0792 | -0.258 | -0.453 | -0.124 | -0.117 | -0.287 | 2.53 | -0.0914 |
| CCOC(=O)NN=C1C[C@@H](O)[C@@H](O)[C@@H]2[C@@H]3C(=O)N(C(C)(C)C)C(=O)[C@@H]3CC[C@H]12 | 0.217 | -0.0742 | 0.481 | -0.0749 | -0.913 | 0.0068 | 0.108 | -0.171 | 0.0059 | -0.0211 |
| CCCCC#C[C@@H]1C=C[C@H](Oc2cc(OC)c(OC)c(OC)c2)[C@@H](COC(=O)OCC)O1 | -0.709 | -0.548 | 0.144 | -0.659 | -0.986 | -0.124 | -0.276 | -0.158 | 0.0606 | 0.624 |
| C=COC[C@@H]1CN2[C@@H](CC[C@@H](C)[C@@H]2c2ccc(Br)cc2)C(=O)O1 | -0.0205 | -0.0522 | -0.0429 | -0.941 | -1.26 | -0.124 | 0.0284 | -0.0079 | -0.111 | 0.259 |
| COC(=O)CC=C[C@H](C)[C@@H](OCc1cccc(Br)c1)[C@@H](C)[C@H](OC)C1CCCCC1 | -0.835 | -0.291 | 0.388 | -0.893 | -1.07 | -0.0944 | -0.282 | -0.449 | -0.343 | -0.308 |
| CCOC(=O)[C@H](Cc1ccccc1)NC(=O)CCC1CC(OC(=O)NCCc2ccc(F)cc2)CC2(CCCC(COC(=O)NCCc3ccc(Cl)cc3)O2)O1 (stereo not given in full) | 1.33 | -0.226 | 0.546 | 1.28 | 0.198 | -0.158 | -0.0977 | 0.232 | 0.949 | 0.49 |
| CC(C)[C@@H](OCc1ccccc1)[C@H](C)C=NOC[C@@H](O)COCc1ccco1 | -0.549 | -2.38 | -1.05 | -1.71 | -1.81 | -0.204 | -0.37 | -0.577 | -1.05 | -0.0069 |
| C[C@H](ON=C1[C@H]2CCn3c(=O)n(-c4ccccc4)c(=O)n3[C@H]2[C@H](O)[C@@H]2O[C@H]12)c1cn([C@H](CO)Cc2ccccc2)nn1 | 0.345 | -2.91 | 0.605 | 1.15 | -0.444 | -0.0179 | -0.195 | 0.0637 | -0.168 | 0.104 |
| CC(C)=CCCC(C)=CCON=C1C[C@@H](O)[C@@H](O)[C@@H]2[C@@H]3C(=O)N(c4ccc(F)cc4F)C(=O)[C@@H]3CC[C@@H]12 | 0.15 | -1.08 | 0.821 | -0.343 | 0.0144 | -0.169 | -0.0553 | -0.374 | 1 | 0.703 |
| C#CCCCON=C1C[C@@H](O)[C@@H](O)[C@@H]2[C@@H]3C(=O)N(c4ccc(F)cc4F)C(=O)[C@@H]3CC[C@@H]12 | 0.184 | 0.296 | 0.321 | -0.212 | -0.813 | -0.197 | -0.179 | 0.14 | 0.36 | 0.155 |
| CCOC(=O)[C@H](CC(C)C)NC(=O)CCC1CC(OC(=O)NCCc2ccc(F)cc2)CC2(CCCC(COC(=O)NCCOc3ccccc3)O2)O1 (stereo not given in full) | 1.36 | -0.972 | 1.16 | 1.02 | -0.129 | -0.15 | -0.13 | -0.0965 | 0.531 | 0.947 |
| COC(=O)[C@@H]1CC[C@H](C)[C@@H](c2ccc(C)cc2)N1C(=O)c1ccc(C=NOCC[C@@H]2C=C[C@H](OC(C)=O)[C@@H](COC(C)=O)O2)cc1 | 0.875 | -0.852 | 0.465 | -0.0548 | -0.141 | -0.0778 | -0.0553 | -0.37 | 1.41 | 0.646 |
| C=CC[C@@H]1C=C[C@H](ON=C(C)CCN2CCc3nc(-c4ccccc4)c(-c4ccccc4)cc3C2)[C@@H](CO)O1 | 1.36 | -1.81 | 0.407 | 0.636 | -0.252 | -0.0735 | -0.0626 | -0.303 | 0.782 | 0.729 |
| CC(=O)OC[C@H]1O[C@@H](ON=C(C)CCN2CCCc3nc(C)c(C)cc32)[C@H](OC(C)=O)[C@@H](OC(C)=O)[C@@H]1OC(C)=O | 1.38 | -1.14 | 0.737 | 0.113 | -0.743 | -0.117 | -0.167 | 0.0401 | 0.466 | 0.0927 |
| O=C1C=C[C@@H](O)[C@@H]2[C@@H]3C(=O)N(C[C@@H]4CCCO4)C(=O)[C@@H]3CC[C@@H]12 | 0.0168 | -0.848 | 0.449 | -0.202 | -0.78 | -0.124 | 0.111 | -0.176 | 0.206 | 0.33 |
| COC(=O)[C@@H]1CC[C@H](C)[C@@H](c2ccc(C)cc2)N1C(=O)c1ccc(C=NO[C@H](C)c2cn([C@@H]3COC[C@H]3O)nn2)cc1 | 1.33 | -1.06 | 0.635 | 0.0264 | -0.361 | -0.152 | 0.0141 | -0.0065 | 0.581 | -0.0105 |
| COc1ccc(O[C@H]2C=C[C@@H](c3ccccc3)O[C@@H]2COC(=O)CCC(C)=NO[C@@H]2O[C@H](COC(C)=O)[C@@H](OC(C)=O)[C@H](OC(C)=O)[C@H]2OC(C)=O)cc1 | 1.29 | -1.88 | 0.511 | -0.126 | -0.643 | -0.0944 | -0.206 | -0.53 | 0.38 | 0.731 |
| CO[C@H]1COC(=O)CC=C[C@@H](C)[C@H](NS(=O)(=O)c2ccc(C)cc2)COC(=O)CCC[C@@H]1C | 0.106 | -2.24 | 0.8 | -0.789 | -1.3 | -0.154 | -0.188 | -0.321 | 0.784 | 0.493 |
| CO[C@@H]1COC(=O)[C@H](CCSC)NC(=O)CC=C[C@@H](C)COC(=O)CCC[C@H]1C | -1.18 | -0.346 | 1.65 | -1.94 | -2.51 | -0.175 | -0.214 | -0.472 | 0.813 | -0.354 |
